# Results from PubChem BioAssay AID686978 (National Center for Advancing Translational Sciences (NCATS), 2013).
# Hit rate of the full screen: of about 420,000 compounds, about 64,000 (15%) were called active. Not shown: some 27% with an inconclusive outcome. A selection follows. Values without a mark were called inactive. The call rests on the fitted dose curve; in most records, active means well fitted inhibition curve with a large enough effect; inconclusive means small, poorly fitted or top-dose-only effect; inactive means flat fitted curve, though single readings scatter.
# Assay: qHTS for Inhibitors of human tyrosyl-DNA phosphodiesterase 1 (TDP1): qHTS in cells in absence of CPT; further: nearly all actives have a fitted effect of over 55% in size
# Settings: DT40 Tdp1-/- hTDP1 cells, no CPT, ATP luminescence, 48 h; activity change, negative = growth inhibition: at 46.2 µM (top of the series)
# Procedure, shortened: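 Growth of hTDP1-complemented DT40 Tdp1-knockout cells is measured by ATP luminescence after at least 48 hr compound exposure at 37 °C, with DMSO substituting for the 20 nM CPT used in the parallel screen.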
# On the % scale 0 is the no-effect control and ±100 the full control effect; potency means the concentration at half of the fitted maximal effect.
SMILES,"activity change, negative = growth inhibition",Potency
O=c1cc(COc2cccc(C(F)(F)F)c2)nc2sc3c(n12)CCCC3,-5.11%,
Cc1cc(C)n(CCNC(=O)CC2C(=O)NCCN2Cc2ccc(C)o2)n1 (stereo not given),9.42%,
Cc1nc(NC(CC(C)C)C(=O)O)c2nc(C)oc2n1 (stereo not given),6.87%,
Cc1cc(-c2n[nH]c(=S)n2-c2ccc(C)c(C)c2)no1,-4.09%,
CN1CCN(CC(=O)Nc2cccc([N+](=O)[O-])c2)CC1,-6.25%,
O=C(Nc1ccc(S(=O)(=O)N2CCOCC2)cc1)C1CCN(S(=O)(=O)c2ccc(Cl)cc2)CC1,,10.3 µM (active)
COc1ccc(OC)c(NC(=O)CCN2CCC(C)CC2)c1,-7.7%,
N#Cc1cccc(OC(=O)c2ccc3c(=O)n4c(nc3c2)CCC4)c1,-17.1%,
O=C(O)C(O)[C@@](O)(Cc1ccc(O)cc1)C(=O)O (stereo not given in full),-5.46%,
Cc1ccc(C(=O)NNC(=O)c2ccncc2)cc1S(=O)(=O)N1CCCCC1,-17%,
CSc1ccc(NC(=O)N2CC(C)OC(C)C2)cc1 (stereo not given),-12.9%,
CN(C)/C=C/C(=O)c1cnc2sccn2c1=O,1.42%,
CCC(C)(C(=O)NC1CCCC1)N(C(=O)CNC(C)=O)c1ccc(C)cc1 (stereo not given),-23%,
O=C(O)CSCNC(=O)CC12CC3CC(CC(C3)C1)C2,-7.57%,
CC(C)=N/N=C1/NC(=O)C(Cc2ccccc2)S1 (stereo not given),14%,
O=C(N/N=C/c1ccsc1)c1cc(O)cc(O)c1,-1.03%,
Cn1sc(=O)c2cc(S(=O)(=O)NC3CC3)ccc21,,10.3 µM (active)
COc1ccc(NC(=O)c2sc(N)nc2-c2ccccc2)cc1,19.9%,
CCC(C)NCCOCCOc1ccc(Br)cc1C (stereo not given),,20.6 µM (active)
CC(=O)c1ccc(S(=O)(=O)N2CCC3(CC2)OCCO3)cc1,-24.6%,
O=C(Nc1cccnc1Cl)c1cc(-c2ccccc2O)on1,-23.4%,
CCC(=O)NC(Nc1cc(C)ccn1)(C(F)(F)F)C(F)(F)F,-7.28%,
N#Cc1ccc(-c2ccc(Cl)cc2)nc1Oc1ccc(F)cc1,3.35%,
Cc1cc(C)cc(N(CC(=O)Nc2c(C)n(C)n(-c3ccccc3)c2=O)S(C)(=O)=O)c1,-0.0647%,
Cc1nc2cnc(N3CCN(C)CC3)nc2n(C[C@H]2CCCO2)c1=O,13.7%,
CCN(C(=O)COC(=O)/C=C/c1nc2ccccc2s1)C1CCS(=O)(=O)C1 (stereo not given),-9.04%,
CC(OC(=O)/C=C/c1ccccc1)C(=O)NC1CCCCC1C (stereo not given),6.75%,
COc1ccccc1C1/C(=C(/O)c2ccc(OC(C)C)cc2)C(=O)C(=O)N1c1cc(C)on1 (stereo not given),-14.2%,

SMILES,"activity change, negative = growth inhibition",Potency
O=C(COC(=O)c1ncc(Cl)c(Cl)c1Cl)NCc1ccccc1,2.04%,
Cc1oc(-c2ccccc2F)nc1CN1CCC(C(=O)NCCc2ccc(Cl)cc2)CC1,,16.4 µM (active)
COc1ccc(CN(C)C(=O)Cc2c[nH]c3ccccc23)c(OC)c1OC,-23.1%,
CSc1ncc(C(=O)NCc2ccccc2Cl)c(C(F)(F)F)n1,-28.9%,
COc1ccc(-c2c(C)cc3oc(=O)cc(-c4ccccc4)c3c2C)cc1OC,,23.1 µM (active)
Cc1ccc2c(Cl)c(C(=O)Nc3nn[nH]n3)sc2c1,-28.5%,
CC(C)(C)NC(=O)NC(=O)COC(=O)Cn1c(C(F)(F)F)nc2ccccc21,-6.14%,
COc1cccc(OCCCN2CCCCCC2)c1,2.05%,
Cc1cccc2c(=O)n3c(nc12)CCCCC3,-12.9%,
O=C(NCCCN1CCCCCC1)c1ccc(N2CCCC2=O)cc1,-2.76%,
O=C(NCCc1ccccc1)c1ccc(OCCOc2ccccc2)cc1,2.77%,
CC(C)CCN1CCN(C/C=C/c2ccco2)CC1CCO (stereo not given),7.71%,
Cc1c(NC(=O)c2cc(-c3ccc(Cl)s3)nc3ccccc23)c(=O)n(-c2ccccc2)n1C,,16.4 µM (active)
COc1ccc(CSc2nnnn2-c2ccc(C(=O)O)cc2)cc1,2.56%,
CCCN(C/C=C\I)[C@@H]1CCc2cccc(O)c2C1,,21.1 µM (active)
C=CCNc1nnc(C)c2ccccc12,-5.04%,
COCCCNC(=S)NNC(=O)C(O)(c1ccccc1)c1ccccc1,-6.89%,
Nc1nc2cc(Cl)ccc2n1N,-9.62%,
O=C(C[C@H]1C[C@H]2c3cc(NS(=O)(=O)c4ccc(F)cc4)ccc3O[C@H]2[C@H](CO)O1)NCc1cc(F)ccc1F,,18.4 µM (active)
CC(C)Nc1nc(NCCOc2ccccc2Cl)c2sccc2n1,,20.6 µM (active)
Cc1cc(NC(=O)COc2ccccc2C#N)no1,14.4%,
Cc1cc(C2=NNC(=Nc3ccc(S(=O)(=O)N4CCOCC4)cc3)SC2)c(C)n1CC1CCCO1 (stereo not given),,2.91 µM (active)
Cc1cc(=O)oc2c(C(=O)c3ccccc3)c(OCC(N)=O)ccc12,-0.608%,
O=C(CNC(=O)c1cccnc1)N/N=C/c1cccnc1,-3.41%,
N=C1C(=O)OCC1c1ccccc1NC(=O)CN1CCCCC1 (stereo not given),-8.68%,
CC1CCC2CCCCC2N1C(=O)c1cc([N+](=O)[O-])cc([N+](=O)[O-])c1 (stereo not given),,18.4 µM (active)
CCn1c(SCC(=O)Nc2ccc(S(=O)(=O)Nc3onc(C)c3C)cc2)nnc1-c1ccccc1,4.75%,
